BioA inh-1: inhibitors of Mycobacterium tuberculosis BioA enzyme; purified M. tuberculosis BioA enzyme, plate reader; 0.096% of 360,000 active; inhibition, % at 9.99 µM; in the data active = inhibition above about 40%
GDH-TPI counter-1: counter-screen for M. tuberculosis FBA inhibitors: GDH-TPI coupled enzymes; GDH-TPI coupled enzyme counterscreen, NADH absorbance; inhibition, % at 4.8 µM; 1.2% of 360,000 active; AID 588335; in the data active = inhibition above about 30%;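 note: 0% = DMSO wells and 100% = wells lacking the enzyme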
FBA Mtb inh: inhibitors of M. tuberculosis fructose-bisphosphate aldolase; P9WQA3; purified M. tuberculosis FBA, fluorescence read-out; 2.3% of 360,000 active; inhibition, % at 1 µM; AID 588726; in the data active = inhibition above about 27%;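 note: 0% = vehicle and 100% = reference inhibitor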
Target sequence (P9WQA3 whole entry, looked up): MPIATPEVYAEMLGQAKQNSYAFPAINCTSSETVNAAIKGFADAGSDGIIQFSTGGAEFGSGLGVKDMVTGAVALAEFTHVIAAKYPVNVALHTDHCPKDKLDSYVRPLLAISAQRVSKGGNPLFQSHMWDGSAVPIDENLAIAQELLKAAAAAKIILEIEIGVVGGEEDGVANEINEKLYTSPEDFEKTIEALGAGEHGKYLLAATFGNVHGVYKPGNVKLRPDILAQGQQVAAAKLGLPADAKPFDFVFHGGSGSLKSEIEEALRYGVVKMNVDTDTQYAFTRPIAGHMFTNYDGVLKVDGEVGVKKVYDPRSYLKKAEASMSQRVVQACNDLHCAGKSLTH
FadD28 binding: blocks FadD28 binding to the bisubstrate probe | 0.22% of 360,000 active | AID 588549 | fluorescence polarization | inhibition, % at 12.5 µM; in the data active = inhibition above about 8.5%, passing the limit was not always enough
Rv3671c protease: inhibits the M. tuberculosis serine protease Rv3671c; inhibition, % at 5.96 µM; 0.048% of 320,000 active; P9WHR9; in the data active = inhibition above about 38%;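 note: extracellular domain of Rv3671c used as enzyme; 0% = enzyme with DMSO and 100% = no enzyme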
Mtb FBA inh conf: Mtb FBA inhibition, confirmed. 78% of 5,600 active. inhibition, % at 1 µM. AID 651616. purified M. tuberculosis FBA, fluorescence read-out. shares compounds with FBA Mtb inh; in the data active = inhibition above about 27%;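 note: 0% = vehicle wells and 100% = reference inhibitor wells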
GDH-TPI counter-2: inhibits GDH-TPI coupling enzymes, flagging Mtb FBA hits. shares compounds with FBA Mtb inh. GDH-TPI coupled enzyme counterscreen, fluorescence. inhibition, % at 1 µM. 81% of 5,600 active; in the data active = inhibition above about 10%
GDH-TPI dose: counter-screen for M. tuberculosis FBA inhibitors: GDH-TPI dose response | shares compounds with FBA Mtb inh | GDH-TPI coupled enzyme assay, fluorescence, artifact counterscreen | IC50, µM | 79% of 170 active
BioA inh-2: Mtb BioA enzyme inhibition | purified BioA enzyme, plate reader, dose response | max activity, % | shares compounds with BioA inh-1 | 310 tested, under 10 active;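 note: top concentration of the dilution series was 10 µM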
HepG2 cytotox: HepG2 viability loss. shares compounds with BioA inh-1. HepG2 cytotoxicity, plate reader. max activity, %. 310 tested, under 10 active. AID 651898
3T3 cytotox 5: cytotoxicity in NIH3T3 cells | plate reader | shares compounds with BioA inh-1 | 310 tested, under 10 active | AID 651900 | activity change, negative = cytotoxicity, % at 26 µM
The depositor's hits bear a star; i = inactive; / = no result given; + = active, no number; [ ] = remark or other dose. Rows were chosen to be rich in hits. Some 3% of all compounds tested hit in one or more screens of this group. Unless noted, the rule behind the calls is not given here.

SMILES	BioA inh-1	GDH-TPI counter-1	FBA Mtb inh	FadD28 binding	Rv3671c protease	Mtb FBA inh conf	GDH-TPI counter-2	others
CS(=O)(=O)Nc1ccc2c(c1)[C@@H]1C[C@@H](CC(=O)NCc3ccc(-c4ccccc4)cc3)O[C@H](CO)[C@@H]1O2	0.0	/	/	/	/	/	/
C/C=C(/C)C(=O)O[C@@H]1Cc2c(ccc3ccc(=O)oc23)OC1(C)C	1.2	14.8	45.1*	-2.3	1.6	68.4*	42.5*
Cc1ccc(-c2n[nH]c(=S)n2/N=C/c2ccc(C(=O)O)cc2)cc1	2.3	2.9	-1.1	0.1	-4.4	/	/
Cc1c(C(=O)O)cccc1-n1c(C)cc(/C=C(/C#N)C(=O)NCc2ccccc2)c1C	/	12.6	0.2	-1.7	4.3	/	/
C[C@@H]1Cc2c(O)c(O)cc(O)c2C(=O)O1	-0.4	7.8	1.8	-1.1	-22.2	/	/
CCOC(=O)c1[nH]c2cc3c(cc2c1NC(=O)CN1CCc2ccccc2C1)OCO3	-2.2	23.5	80.8*	-1.7	-6.7	12.4	6.3	GDH-TPI dose=1.32*
C[C@H](CO)N1C[C@H](C)[C@H](CN(C)S(=O)(=O)c2ccc(F)cc2)OCCCC[C@H](C)Oc2ccc(NS(=O)(=O)c3ccc(F)cc3)cc2C1=O	0.4	/	/	/	/	/	/
O=C(Nc1ccc(-c2nc3ccccc3o2)cc1)C1CCCO1 (stereo unspecified)	-0.8	17.8	34.3*	-5.3	4.9	-3.1	-1.8
CC(=O)Nc1cccc(-c2nc3ccccc3s2)c1	/	-0.6	6.4	-5.2	-4.3	/	/
Cc1c(OCC(=O)NC2CC(C)(C)NC(C)(C)C2)ccc2c3c(c(=O)oc12)CCC3	2.8	13.9	31.7*	-2.3	-3.5	43.5*	34.7*
CCCCNC(=O)c1cc2cc(CC)ccc2[nH]1	/	11.2	31.1*	-2.1	-8.4	79.4*	65.4*
Cc1cccc(-c2nc3ccc(C(=O)N4CCC5(CC4)OCCO5)cc3nc2-c2cccc(C)c2)c1	1.8	16.2	42.5*	-1.6	-0.3	117.2*	78.6*
COCCCNC(=O)C[C@H]1C[C@H](C(=O)N2CCOCC2)[C@@]2(C)c3[nH]c4cc(-c5ccco5)ccc4c3CCN2C1=O	1.7	0.5	33.2*	-3.8	/	15.1	11.4*
COc1ccc(F)cc1C(=O)C1CCCN(C(=O)c2ccc(C(C)=O)s2)C1 (stereo unspecified)	70.9*	2.6	-2.1	-2.4	-9.3	/	/	BioA inh-2=-8.4;HepG2 cytotox=-16.4;3T3 cytotox 5=-3.1
COc1ccc(-c2oc3ccccc3c2C(=O)OCc2ccc(O)cc2)cc1	-4.4	11.8	74.4*	-1.0	-8.6	59.8*	63.5*
COc1cccc(C(=O)COc2ccc3ccc(=O)oc3c2)c1	0.4	5.0	5.0	-1.6	-19.7	/	/
COc1ccc(/C=C(/C(=O)c2cccs2)N2C=CC=CC2=C(C#N)C#N)cc1	/	13.6	6.2	-3.0	/	/	/
Cc1ccc(C(=O)OCC(=O)Nc2c(C)nn(-c3ccccc3)c2C)c(O)c1	-1.9	15.2	4.8	0.4	/	/	/
O=C(C[C@@H]1C[C@@H]2c3cc(NC(=O)c4cccnc4)ccc3O[C@@H]2[C@@H](CO)O1)NCc1cccc(F)c1	50.6*	/	/	/	/	/	/	BioA inh-2=-8.0;HepG2 cytotox=i;3T3 cytotox 5=1.3[23.5 µM]
C[C@@H]1CN([C@H](C)CO)C(=O)c2cc(C3=CCCCC3)cnc2O[C@H]1CN(C)C(=O)c1cccc(F)c1	-0.1	/	/	/	/	/	/
Nc1ccc(-c2nc3cc(N)ccc3o2)cc1	-0.1	34.0*	36.8*	0.1	-11.0	81.3*	51.2*
CCOC(=O)c1cn2cccnc2n1	2.4	11.4	103.8*	0.9	6.3	151.2*	134.0*
CCCN(C)C[C@@H]1OCc2cnnn2CCCC(=O)N([C@@H](C)CO)C[C@@H]1C	-0.4	/	/	/	/	/	/
O=C(Nc1nccs1)[C@H]1[C@H](CO)[C@H]2Cn3c(ccc(-c4cccnc4)c3=O)[C@H]2N1CC1CCCC1	51.7*	/	/	/	/	/	/	BioA inh-2=-6.3;HepG2 cytotox=i;3T3 cytotox 5=14.1
CC1=C(C#N)C(c2cccnc2)C2=C(CC(c3ccc(Cl)cc3)CC2=O)N1 (stereo unspecified)	62.7*	7.9	70.2*	-9.9	1.2	6.2	-1.2	BioA inh-2=-5.9;HepG2 cytotox=13.7;3T3 cytotox 5=-2.8
SMILES	BioA inh-1	GDH-TPI counter-1	FBA Mtb inh	FadD28 binding	Rv3671c protease	Mtb FBA inh conf	GDH-TPI counter-2	others
C[C@H]1CN([C@@H](C)CO)C(=O)c2cc(C#CCN(C)C)cnc2O[C@@H]1CN(C)C(=O)Cc1cccnc1	3.8	/	/	/	/	/	/
CCOc1c2ccc(C(=O)NCc3cc(C(F)(F)F)cc(C(F)(F)F)c3)cc2nn1C	-1.7	9.4	57.3*	-6.0	0.8	60.4*	43.9*
COc1ccc2cc3cc(C(=O)N4CCN(C5CCCCC5)CC4)oc3nc2c1	-3.8	8.6	50.2*	1.2	-4.1	23.2	4.8	GDH-TPI dose=1.66*
O=C(COc1ccc(Br)cc1)N1CCN(C2CCCC2)CC1	1.5	6.0	33.2*	-0.7	3.9	29.1*	13.0*
COC(=O)c1ccc(CC(=O)c2c(C)cc(O)cc2O)o1	-3.8	21.4	-5.1	0.9	-12.3	/	/
CN(C)CCCNC(=O)C[C@H]1CC[C@@H](NS(=O)(=O)c2ccc(F)cc2)[C@H](CO)O1	1.9	/	/	/	/	/	/
CC(C)c1ccc(NC(=O)C2(C)Cc3c(-c4ccc(N(C)C)cc4)ccnc3O2)cc1 (stereo unspecified)	-0.8	7.5	21.1	-2.3	/	/	/
O=C1CCCc2c1cc(C(=O)NCc1ccco1)c(=O)n2-c1ccc(Cl)cc1	50.2*	-3.7	4.5	1.8	-6.9	/	/	BioA inh-2=3.0;HepG2 cytotox=21.3;3T3 cytotox 5=2.0
CC1CN(Cc2c(O)ccc3c(=O)c(-c4ccccc4Cl)coc23)CC(C)O1 (stereo unspecified)	6.3	25.3	57.3*	1.5	-2.3	104.5*	86.8*
O=C(/C=C/c1ccccc1[N+](=O)[O-])Nc1ccc(S(=O)(=O)Nc2ncccn2)cc1	-0.9	19.7	1.4	-0.9	-3.1	/	/
O=C(COC(=O)c1ccccc1NCCO)Nc1cc(C(F)(F)F)ccc1N1CCOCC1	4.5	3.7	69.9*	-0.3	-1.8	3.0	-5.0
O=C(C[C@@H]1CC[C@@H](NC(=O)Nc2cc(F)ccc2F)[C@@H](CO)O1)NCCCN1CCOCC1	-1.1	/	/	/	/	/	/
S=c1[nH]c(-c2ccccc2)cn1/N=C/c1cccs1	-4.2	40.0*	30.8*	-0.2	4.1	151.7*	126.3*
C[C@@H]1CCCCO[C@@H](CN(C)C(=O)NC2CCCCC2)[C@@H](C)CN([C@@H](C)CO)C(=O)c2cc(NC(=O)Nc3cccc4ccccc34)ccc2O1	1.5	/	/	/	/	/	/
N#Cc1c(F)cccc1N1CCC(C#N)CC1	/	5.7	30.9*	-2.5	3.0	154.1*	114.9*
COc1ccc(-c2cc(C(F)(F)F)nc(SCCC(=O)N3CCN(C)CC3)n2)cc1	/	2.0	-1.5	-1.2	/	/	/
